Data as given in article PMC7819943, “Rice protein-binding microarrays: a tool to detect cis-acting elements near promoter regions in rice”.
In all, about 35,000 sequences were measured (“fluorescence intensity (a.u.)”: median about 10,000, highest 2% from about 52,000 on). The sample as a whole holds a higher share of the highest values than the screen did.

Biological target: T1, OsWOX13 (Oryza sativa, UniProt Q5QMM3 1-267)
T1 sequence: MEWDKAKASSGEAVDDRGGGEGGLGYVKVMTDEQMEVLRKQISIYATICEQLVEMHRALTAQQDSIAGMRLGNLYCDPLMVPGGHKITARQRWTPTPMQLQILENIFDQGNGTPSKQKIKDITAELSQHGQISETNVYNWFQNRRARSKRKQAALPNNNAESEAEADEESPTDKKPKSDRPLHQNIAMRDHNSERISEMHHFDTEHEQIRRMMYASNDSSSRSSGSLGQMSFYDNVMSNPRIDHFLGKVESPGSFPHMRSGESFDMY
Assay: protein-binding microarray (RPBM); PBS, 2% BSA, 51.3 ng/ul salmon testes DNA, 50 uM zinc acetate, 200 nM TF, 25 C, 1 h; high values mean tight binding
Settings: protein: recombinant; tags: N-terminal polyhistidine and DsRed monomer fusion (pET32a); label: CyDye5-dUTP incorporated in the synthesized complementary strand; 3' TTTTT single-stranded linker to array surface; dsDNA, one strand shown
Outline: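 Transcription factors, each fused N-terminally to a polyhistidine tag and DsRed, were expressed in E. coli BL21-CodonPlus and purified on Ni–NTA. A custom Agilent array was made double-stranded by primer extension with Cy5-dUTP and blocked with 2% BSA. It was incubated with 200 nM protein in PBS, 2% BSA, salmon testes DNA and 50 µM zinc acetate at 25 °C for 1 h, then washed. The binding signal is per-feature fluorescence intensity (arbitrary units) read on an Axon 4000B scanner.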

Row | Sequence | binding signal
1 | GACAGATTAATTAAAGAATCATCATTACTGCGATGCGACCCGGAGTCACCTAGTGCAG | 16600 fluorescence intensity (a.u.)
2 | AGGAATATATATAATTTACAAATAACTAAAATTTGATATTCGGAGTCACCTAGTGCAG | 4110 fluorescence intensity (a.u.)
3 | TATTAAGAATTAGATTAGGATTAGGATTGTGTCAATGTTCCGGAGTCACCTAGTGCAG | 4860 fluorescence intensity (a.u.)
4 | TGTTACATATAATGAAATTAATTTGGTATTGTAGATGTTGCGGAGTCACCTAGTGCAG | 13600 fluorescence intensity (a.u.)
5 | GTATGATTAATTGAGTTTTAATTATTATAAAATTTTAAAACGGAGTCACCTAGTGCAG | 22900 fluorescence intensity (a.u.)
6 | TTCTTGATGGAAATTGAAATTGTGTGTGTGGGATGCAGGACGGAGTCACCTAGTGCAG | 46400 fluorescence intensity (a.u.)
7 | ACAAAGTAATTGATTTCTTGTGTGAGGCCTTGTTTAGATCCGGAGTCACCTAGTGCAG | 53400 fluorescence intensity (a.u.)
8 | GTAGTTAATTGTAAACACTGTACTAAGCAGTATACATTTTCGGAGTCACCTAGTGCAG | 20300 fluorescence intensity (a.u.)
9 | AATTGATTTATTTTGAAACAGAGAGAATACAGTTTATTTACGGAGTCACCTAGTGCAG | 32400 fluorescence intensity (a.u.)
10 | AAACTGATTGACGGTTTTCTTTCTAAAACTGATTTTCAGGCGGAGTCACCTAGTGCAG | 43200 fluorescence intensity (a.u.)
11 | AAGAAAATTTAAAACAATTGATTACATACTAAATTAATATCGGAGTCACCTAGTGCAG | 9840 fluorescence intensity (a.u.)
12 | TAGATAGATAGATAGATATAGTTGGTGTGTTTGACCCTAGCGGAGTCACCTAGTGCAG | 36400 fluorescence intensity (a.u.)
13 | GTGCTCTTTAATTATCACTTTGTGCGCACTTTTCTTTGATCGGAGTCACCTAGTGCAG | 6410 fluorescence intensity (a.u.)
14 | GTAATTGGGAGGGAATTTCTCCTTTACTTCGCCTAAACAACGGAGTCACCTAGTGCAG | 14100 fluorescence intensity (a.u.)
15 | TTGTAATTACATAAATTATACGAATTGTAAAGATTTGGCACGGAGTCACCTAGTGCAG | 54600 fluorescence intensity (a.u.)
16 | ATTAAATCAATAATTAAATATATTTTCATAATAAATTTGTCGGAGTCACCTAGTGCAG | 23400 fluorescence intensity (a.u.)
17 | CTCCCAAGTAAATGATTTGAAATACCCGATCTAATTATTACGGAGTCACCTAGTGCAG | 3180 fluorescence intensity (a.u.)
18 | AAGTTGATTACTTAAACTGATTGACAGGGAGGCGGTTGAACGGAGTCACCTAGTGCAG | 56600 fluorescence intensity (a.u.)
19 | CACATTCAGTTCTAGATTAATTTATTTTGGATGAATGTATCGGAGTCACCTAGTGCAG | 6060 fluorescence intensity (a.u.)
20 | TTAATATAAAAGTAATTATTTAAATTGTAGAAACAATTTACGGAGTCACCTAGTGCAG | 5710 fluorescence intensity (a.u.)
21 | ATGATGATTGGTTGGTTACGGGCATGTTCAGATTGTAGCCCGGAGTCACCTAGTGCAG | 54900 fluorescence intensity (a.u.)
22 | CATACATATGTAATTTACTTCGATTCGATTAAATTGGCAGCGGAGTCACCTAGTGCAG | 7090 fluorescence intensity (a.u.)
23 | ACATTGACACCAATCTTGAACATAATAGCGCATTACAGTACGGAGTCACCTAGTGCAG | 7300 fluorescence intensity (a.u.)
24 | ACTGATGAAATATCAAAGTGATTGTCAGACAAAGCGCCATCGGAGTCACCTAGTGCAG | 25800 fluorescence intensity (a.u.)

Row | Sequence | binding signal
25 | AATTACTACTACTAATTAGCTAGTAGCTAGTTTCTGTGCTCGGAGTCACCTAGTGCAG | 8060 fluorescence intensity (a.u.)
26 | AATATTAGATTGGCTATAGATGAATTGTAGCTAGTAGTTGCGGAGTCACCTAGTGCAG | 54100 fluorescence intensity (a.u.)
27 | TCTTGCCAACTGATTGATCGATCCTGGAAGCTTGCTGCTGCGGAGTCACCTAGTGCAG | 37900 fluorescence intensity (a.u.)
28 | GACAAATTTACAGTAGTTTAACTTTAAGCAAAGTCAAAACCGGAGTCACCTAGTGCAG | 6260 fluorescence intensity (a.u.)
29 | AATCAACTAACTAATCATGGGATTAACCAAAACTAATTCTCGGAGTCACCTAGTGCAG | 3800 fluorescence intensity (a.u.)
30 | TTTCAAGAGATTAATTAATTTTCTCAACTTTGCAAGGGCACGGAGTCACCTAGTGCAG | 16000 fluorescence intensity (a.u.)
31 | CTCACATGTTAATTACCATCAATGTATTTTACTCTTTTAACGGAGTCACCTAGTGCAG | 16700 fluorescence intensity (a.u.)
32 | GGAATTAATTAATGAATCACGTAGGCTACCTGGGTTGAAGCGGAGTCACCTAGTGCAG | 45800 fluorescence intensity (a.u.)
33 | GAACAGGTAATTTAAAATTGATGGAGTTCATAGGATGTCACGGAGTCACCTAGTGCAG | 24200 fluorescence intensity (a.u.)
34 | GCCCTTGATTTCTGACTAGATTTGTGTTATTCTACTTACACGGAGTCACCTAGTGCAG | 27200 fluorescence intensity (a.u.)
35 | CTAAAATTGGAGACGTCACTACAAACGTACGCACTCTTTGCGGAGTCACCTAGTGCAG | 6760 fluorescence intensity (a.u.)
36 | GCTAATTAATCTATTATTGATTTAGATGTATCGACCAGTTCGGAGTCACCTAGTGCAG | 53500 fluorescence intensity (a.u.)
37 | ACACAATCATTTATACAAAGCATATAATGGGCCTGTTCGGCGGAGTCACCTAGTGCAG | 6100 fluorescence intensity (a.u.)
38 | TCAAACTTACATAATTTACATGCCATGTTATCCAATATGCCGGAGTCACCTAGTGCAG | 11100 fluorescence intensity (a.u.)
39 | TGATTAAATATAACTAAACTGTCAACGACATAATGCATTACGGAGTCACCTAGTGCAG | 3470 fluorescence intensity (a.u.)
40 | CACATACTATACTACATTAATTATATTCTGATGAAATCCGCGGAGTCACCTAGTGCAG | 4130 fluorescence intensity (a.u.)
41 | AACCGAAAATTATTATTTTAATCGGCGTGGTGTCCACTGGCGGAGTCACCTAGTGCAG | 4880 fluorescence intensity (a.u.)
42 | GTCATGTGATTGATGATTCAGCATCCCTTGAGGCTCAGTGCGGAGTCACCTAGTGCAG | 53600 fluorescence intensity (a.u.)
43 | AATTAATCAGCCAATCACAATCTCTCAAACTACACGGACTCGGAGTCACCTAGTGCAG | 35500 fluorescence intensity (a.u.)
44 | AATGTGAGCATGTGATTTAAATTTGAGAAAATTCAACTTGCGGAGTCACCTAGTGCAG | 3660 fluorescence intensity (a.u.)
45 | CAAACAGTCAATTAGGCCTAAACAAGTTGCTACGAGCTAGCGGAGTCACCTAGTGCAG | 33200 fluorescence intensity (a.u.)
46 | CTGATTGATTTAGCGGCTCAACATATATACCAAGGCGGCGCGGAGTCACCTAGTGCAG | 61100 fluorescence intensity (a.u.)
47 | GGATGTCATGATAATTGACTTATGACAATGTGATTATTTCCGGAGTCACCTAGTGCAG | 19700 fluorescence intensity (a.u.)
